# Screening results from PubChem BioAssay.
# In the library only some 21% were active in any assay of this set; here they are far more common.
# NS1 function inh = influenza NS1 inhibition; hit rate 0.4% among 270,000; Potency, µM (titrated, usually from 46.1 µM), inactives show at the highest dose activity, positive = more growth; calls by dose curve; note: potency is the fitted concentration of half-maximal effect; actives are rising curves; nearly all actives have a fitted effect of over 50% in size
#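 S. cerevisiae expressing influenza A NS1, grown in glucose, washed, then diluted 1:100 into pH 6.0 -URA galactose medium with 23 nl compound. Growth recovery read as OD600; NS1-free strain serves as control.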
# Cycloheximide cs = affects cycloheximide protein synthesis inhibition readout, counter-screen | cell reporter, cycloheximide protein synthesis inhibition counterscreen | max response, % | hit rate 12% among 300,000; in the data active = max response mostly above about 13%, no sharp cut-off; inactive = mostly below about 14%; note: read at 38.3 µM for the half of the compounds with a filed dose; 0% is about no effect
# Pf growth 48h = inhibits P. falciparum growth in the first generation, 48 h; P. falciparum luciferase growth in erythrocytes, 48 h; Potency, µM (top dose mostly 28.7 µM), for inactives: top-dose activity change, negative = inhibition, actives largely listed as inhibitors; hit rate 5.9% among 310,000; note: potency is the fitted concentration of half-maximal effect; % is set by controls: 0 for no effect and ±100 for the full control effect
#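 Firefly luciferase activity from engineered P. falciparum reports growth; inhibitors lower the luminescent signal. Cultures contained 2% hematocrit erythrocytes at 0.1% final parasitemia.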
# SARS PLpro yeast = blocks SARS-CoV papain-like protease in a yeast assay; S. cerevisiae expressing SARS-CoV PLpro, growth rescue; Potency, µM (titrated, usually from 32.9 µM), without a hit: at the highest dose activity, positive = growth rescue, hits mostly activators; hit rate 0.19% among 330,000; AID 485353; calls by dose curve; note: potency is the fitted concentration of half-maximal effect; 0% is about no effect; nearly all actives have a fitted effect of over 55% in size
# Shiga inhibitor = blocks Shiga toxin action in Vero cells. Vero cells, Shiga toxin protein synthesis inhibition reporter. inhibition, % at 38.7 µM. hit rate 9.2% among 290,000. AID 2315; in the data active = inhibition mostly above about 28%, no sharp cut-off; inactive = mostly below about 43%; note: 0% is about no effect
# Pf growth 96h = P. falciparum growth inhibition at 96 hour, primary screen for plastid delayed-death inhibitors; hit rate 6.9% among 320,000; Potency, µM (doses to about 28.7 µM), for inactives: at the top dose activity change, negative = inhibition, actives largely listed as inhibitors; P. falciparum luciferase reporter growth, 96 h; note: potency is the fitted concentration of half-maximal effect; % is set by controls: 0 for no effect and ±100 for the full control effect
#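 Two parasite generations (96 h, 37 C, 5% CO2) of compound exposure in infected erythrocytes (0.05% parasitemia, 2% hematocrit). Luciferase-reporter P. falciparum; decreased luminescence indicates inhibited growth, aimed at apicoplast-acting delayed death.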
# Numbers without * were called inactive; ? = inconclusive; . = no result given. Unless noted, calls come from the whole dose curve; as a rule, active = well fitted inhibition curve with a large enough effect; inconclusive = small, poorly fitted or top-dose-only effect, or another doubt; inactive = no such curve, though single readings can be large or run the other way.
SMILES,NS1 function inh,Cycloheximide cs,Pf growth 48h,SARS PLpro yeast,Shiga inhibitor,Pf growth 96h
CCOC(=O)C1CCCN(C(=O)c2sc3nc(-c4ccc(OC)cc4)cn3c2C)C1 (stereo not drawn),-2%,-2,13µM*,-2%,13,-16%
C[C@@H]1O[C@H](OC2[C@@H](O)[C@H](O)C(O)[C@H](O)[C@H]2O)[C@@H](N)C[C@@H]1N=C(N)C(=O)O (stereo partly drawn),-3%,.,.,.,.,.
c1ccc2c(CN3CCCCCC3)c[nH]c2c1,-37%,39*,45%,-2%,73*,-18%
COc1ccccc1NC(=O)c1ccc(S(=O)(=O)NCc2ccco2)cc1,4%,38*,10%,-5%,103*,-1%
CN1CCc2c(cc(O)c(O)c2Cl)C(c2cccc(Cl)c2)C1 (stereo not drawn),17%,.,.,.,.,.
CCC(C)c1ccc(NC(=O)C2CC2)cc1 (stereo not drawn),-139%,25*,?,-18%,59*,171%
COc1ccc(CN2CC(=O)N(c3ccc(Cl)cc3)C2=S)cc1OC,-4%,4,13µM*,-1%,-6,?
COc1ccccc1-n1cnnc1SC(C)C(=O)NCC1CCCO1 (stereo not drawn),.,.,5%,-2%,.,1%
COc1ccc(NC(=O)/C=C/c2cccc(F)c2)cn1,-16%,43*,216%,-10%,72*,147%
O=C(Cc1ccc(-c2ccccc2)cc1)N1CCOCC1,-12%,9,10%,1%,17,-1%
COc1ccc(Br)cc1CNC(=O)C1CCCN(c2nc3ccccc3o2)C1 (stereo not drawn),2%,-5,4%,1%,-6,5.9µM*
CC(=O)Nc1cccc(C(=O)Nc2cccc(S(=O)(=O)NCc3ccco3)c2)c1,.,.,?,4%,.,?
O=C(O)c1ccccc1C(=O)Nc1ccc(-c2csc(-c3ccccc3)n2)cc1,?,54*,165%,8%,73*,351%
CCCCc1nc2ccccc2c(N)c1CCC (tested in a mixture with another compound),-23%,-3,9.3µM*,-25%,-1,?
CC1(C)C2CCC1(CS(=O)(=O)N1CCC(C(=O)O)CC1)C(=O)C2 (stereo not drawn),-3%,-2,10%,0%,-7,15%
CCc1ccccc1NC(=O)CN1CCN(C(=O)CN2C(=O)NC3(CCCC3)C2=O)CC1,.,.,?,1%,.,-6%
Cc1ccc(Cn2ccsc2=NC(=O)COC(=O)c2ccc(O)cc2O)cc1,0%,38*,?,0%,135*,?
O=[N+]([O-])c1cc2c(cc1/C=N/Nc1nc(Nc3ccccc3)nc(N3CCCCC3)n1)OCO2,?,13,4.7µM*,1%,14,2.9µM*
CCOc1ccc(-n2nc3c(SCCN4CCCC4)nnc(C)c3c2C)cc1,18%,-1,?,-3%,-6,-6%
O=C(NCCc1ccco1)c1cc(COc2cccc(C(F)(F)F)c2)on1,-21%,0,15%,-10%,-30,-25%
CC(=O)Nc1cccc(NC(=O)c2ccc(Br)cc2)c1,.,27*,184%,-2%,48,?
CC(=O)N1c2ccccc2Oc2cc3ccccc3cc21,-43%,26*,1.9µM*,-37%,53,?
CC(C)CCn1c(SCc2ccc(Cl)cc2)nc2c1c(=O)[nH]c(=O)n2C,-27%,-3,?,12%,-13,36%
COc1cccc2c1cc1c(=O)n(CC(=O)N3CCC(C)CC3)nc(C)n12,1%,-1,12%,2%,-5,111%
CCCOc1ccccc1OCC(=O)Nc1ccc(S(=O)(=O)N2CCCCC2)cc1,.,.,?,1%,.,10µM*
O=c1[nH]c(N/N=C/c2cc3c(cc2[N+](=O)[O-])OCO3)nc2ccccc12,4%,2,37%,-2%,-2,?
Cc1cc(N/N=C/c2ccccc2)nc(N2CCOCC2)n1,-6%,19*,28%,0%,55,0%
Nc1c(Cl)ncnc1NCC(O)CO (stereo not drawn),-2%,7,5%,0%,7,-9%
COc1ccc2c(c1OC)C(=O)N(c1ccccn1)C2,-34%,52*,183%,-9%,139*,127%
